According to PubChem BioAssay (NCATS):
Records with an inconclusive call do not appear. Entries that show only a call come without a potency. Active and inactive are the calls of the source. Unless noted, the call rests on the fitted dose curve.

Key:
[1] = target: Glucocorticoid receptor (Homo sapiens) (UniProt P04150); test: qHTS assay for small molecule agonists of glucocorticoid receptor signaling (AID 588532; active means well fitted curve in the direction sought with a large enough effect in the signal ratio, with a control signal flat; the % refers to the signal ratio); conditions: HeLa MMTV-bla, beta-lactamase ratio, agonist, 18 h; stronger effect = higher value; percent of dexamethasone control, DMSO zero
How it was run: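 MMTV-bla HeLa, beta-lactamase reporter; medium with 1% charcoal/dextran-stripped FBS; cpds up to 92 uM, 18 h, 37 C; CCF4 readout 460/530 nm; Hill fit → EC50, efficacy vs 0.1 uM dexamethasone = 100%.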

[2] = target: Glucocorticoid receptor (Homo sapiens) (UniProt P04150); test: qHTS assay for small molecule antagonists of glucocorticoid receptor signaling (AID 588533; active means well fitted inhibition curve with a large enough effect in the signal ratio, with a control signal flat, not every such curve was filed as active; the % refers to the signal ratio;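 further: cells stimulated with 2 nM dexamethasone as agonist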); conditions: HeLa MMTV-bla, GRE beta-lactamase ratio, antagonist mode, 18 h; series mostly up to 76.8 µM
How it was run: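 Antagonist-mode qHTS: compound titrations added to GRE-bla HeLa cells, then dexamethasone 2 nM final; 18 h, 37 C. CCF4 FRET fluorescence normalized to dexamethasone and DMSO; IC50 from Hill fit.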

[3] = qHTS assay for small molecule antagonists of peroxisome proliferator-activated receptor delta signaling (AID 588535; active means well fitted inhibition curve with a large enough effect in the signal ratio, with a control signal flat, not every such curve was filed as active; the % refers to the signal ratio;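 on max response: cells co-treated with a PPAR-delta agonist as stimulator during compound exposure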); conditions: HEK293T PPARd-UAS-bla, beta-lactamase FRET ratio, 18 h; 460 nm channel
How it was run: (§1)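 Compounds tested in titration on PPAR-delta-UAS-bla HEK293T cells grown in charcoal/dextran-stripped serum (2%); beta-lactamase activity read via CCF4 emission at 460 and 530 nm.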

[4] = target: Peroxisome proliferator-activated receptor delta (Homo sapiens) (UniProt Q03181); test: as above; conditions: HEK293T PPARd-UAS-bla, beta-lactamase FRET ratio, 18 h; series mostly up to 76.7 µM
How it was run: as §1

[5] = target: Vitamin D3 receptor (Homo sapiens) (UniProt P11473); test: qHTS assay for small molecule agonists of vitamin D receptor signaling (AID 588543); conditions: HEK293T VDR-UAS-bla, beta-lactamase ratio, 16 h; series mostly up to 76.8 µM
How it was run: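 VDR-UAS-bla HEK293T cells, 2000/well, 2% charcoal-stripped FBS; compound titration 16 h at 37 C; CCF4 beta-lactamase ratio read. Normalized to 50 nM 1-alpha,25-dihydroxyvitamin D3 (100%) and DMSO; Hill fit gives EC50, efficacy.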

[6] = qHTS assay for small molecule agonists of retinoid X receptor alpha signaling (AID 588544); conditions: HEK293T RXRa-UAS-bla, beta-lactamase reporter, 18 h; 530 nm emission
[7] = target: Retinoic acid receptor RXR-alpha (Homo sapiens) (UniProt P19793); test: as above; conditions: HEK293T RXRa-UAS-bla, beta-lactamase reporter, 18 h; series mostly up to 76.7 µM
[8] = target: Thyroid hormone receptor beta (Homo sapiens) (UniProt P10828); test: qHTS assay for small molecule agonists of thyroid hormone receptor beta signaling (AID 588545); conditions: TR-UAS-bla GripTite HEK 293, beta-lactamase ratio, agonist mode, 18 h, percent of T3 response, DMSO as zero; series mostly up to 76.7 µM
How it was run: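 Agonist activity was read as beta-lactamase CCF4 fluorescence (405 ex, 460/530 em), scaled between DMSO (0%) and 10 nM T3 (100%), then Hill-fitted for EC50 and efficacy. HEK 293 TR-UAS-bla cells in 2% charcoal/dextran FBS medium were exposed 18 h at 37 C.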

[9] = qHTS assay for small molecule antagonists of retinoid X receptor alpha signaling (AID 588546; active means well fitted inhibition curve with a large enough effect in the signal ratio, with a control signal flat, not every such curve was filed as active; the % refers to the signal ratio;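 further: cells stimulated with 9-cis-retinoic acid as agonist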); conditions: HEK293T RXRa-UAS-bla, beta-lactamase ratio, antagonist mode; measured here: W530 green channel, cytotoxicity proxy
How it was run: (§2)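 Beta-lactamase reporter inhibition, read as CCF4 fluorescence ratio (ex 405, em 460/530 nm) after 2 h at RT. HEK293T UAS-bla cells, 2500/well, were stimulated with 9-cis-RA at 500 or 100 nM final alongside test compound for 18 h at 37 C.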

[10] = target: Retinoic acid receptor RXR-alpha (Homo sapiens) (UniProt P19793); test: as above; conditions: HEK293T RXRa-UAS-bla, beta-lactamase ratio, antagonist mode
How it was run: as §2

[11] = target: Thyroid hormone receptor beta (Homo sapiens) (UniProt P10828); test: qHTS assay for small molecule antagonists of thyroid hormone receptor beta signaling (AID 588547; active means well fitted inhibition curve with a large enough effect in the signal ratio, with a control signal flat, not every such curve was filed as active; the % refers to the signal ratio;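 further: cells stimulated with 0.4 nM T3 agonist during compound exposure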); conditions: TR-UAS-bla HEK293, beta-lactamase ratio, antagonist mode, 18 h
How it was run: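 TR-UAS-bla GripTite HEK293 cells in 2% charcoal/dextran FBS medium were preincubated 4 h at 37 C, given compound (0.59 nM to 92 uM) plus 0.4 nM T3 (final) for 18 h, then CCF4 for 2 h at RT; Hill fit gave IC50.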

[12] = target: Voltage-gated inwardly rectifying potassium channel KCNH2 (Homo sapiens) (UniProt Q12809); test: qHTS Assay for Small Molecule Inhibitors of the Human hERG Channel Activity (AID 588834; active means well fitted inhibition curve with a large enough effect;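 further: top concentration of the series differs between compounds; lower thallium flux fluorescence means stronger hERG block; nearly all actives have a fitted effect of over 50% in size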); conditions: U2OS BacMam hERG, FluxOR thallium flux fluorescence; series mostly up to 92.2 µM
How it was run: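 Thallium serves as surrogate for K+ influx through BacMam-delivered hERG in U2OS cells. Compounds are added for about 10 minutes after dye loading; stimulation buffer then starts flux, monitored kinetically on FDSS.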

[13] = qHTS assay for small molecule agonists of the antioxidant response element (ARE) signaling pathway (AID 651741; active means well fitted activation curve with a large enough effect in the signal ratio; the % refers to the signal ratio; further: potency means the concentration at half of the fitted maximal effect); conditions: HepG2 ARE-bla reporter, beta-lactamase FRET ratio, 16 h; series mostly up to 96 µM
How it was run: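 Beta-lactamase reporter expression driven by the antioxidant response element in HepG2 cells was detected by fluorescence with LiveBLAzer B/G FRET substrate (2 h, room temperature) following 16 h compound treatment at 37 C.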

[14] = qHTS assay for small molecule activators of the p53 signaling pathway (AID 651743; active means well fitted activation curve with a large enough effect in the signal ratio, not every such curve was filed as active; the % refers to the signal ratio); conditions: HCT-116 p53RE-bla, beta-lactamase FRET ratio, 16 h; stronger effect = higher value
How it was run: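 Here HCT-116 cells with an integrated p53-responsive beta-lactamase gene were incubated with compounds (16 hours, 37 C) after a 5-hour plating period; beta-lactamase activity was detected as fluorescence intensity via B/G FRET substrate.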

[15] = qHTS assay for small molecule activators of the nuclear factor-kappa B (NF-kB) signaling pathway (AID 651749; active means well fitted activation curve with a large enough effect in the signal ratio; the % refers to the signal ratio); conditions: NF-kB-bla ME-180 cells, beta-lactamase FRET ratio, 16 h; stronger effect = higher value
How it was run: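 Beta-lactamase reporter expression, controlled by NF-kB response elements in ME-180 cells, was quantified fluorometrically via FRET disruption; cells at 2,000/well had been incubated with 23 nL test compound for 16 hr.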

[16] = qHTS assay for small molecule disruptors of the mitochondrial membrane potential - 1 hr assay (AID 651754); conditions: series mostly up to 92.2 µM; further: nearly all actives have a fitted effect of over 35% in size
How it was run: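 Read-out: dye fluorescence at 490 nm ex/535 nm em (monomers) and 540 nm ex/590 nm em (aggregates) in HepG2 cells. Compound exposure 1 hr at 37C, followed by 30 min dye loading.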

[17] = target: Peroxisome proliferator-activated receptor gamma (Homo sapiens) (UniProt P37231); test: qHTS assay for small molecule agonists of peroxisome proliferator-activated receptor gamma signaling (AID 588536; active means well fitted curve in the direction sought with a large enough effect in the signal ratio, with a control signal flat, not every such curve was filed as active; the % refers to the signal ratio); conditions: HEK293 PPARg-UAS-bla, beta-lactamase ratio, 16 h, percent of rosiglitazone response, DMSO as zero; series mostly up to 76.7 µM
How it was run: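 Compound treatment: 16 h, 37 C, HEK293 GeneBLAzer cells. Detection: CCF4, 2 h RT. Values: Hill-fit EC50, efficacy as % of 2 uM rosiglitazone.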

[18] = target: Vitamin D3 receptor (Homo sapiens) (UniProt P11473); test: qHTS assay for small molecule antagonists of vitamin D receptor signaling (AID 588541); conditions: HEK293T VDR-UAS-bla, beta-lactamase ratio, antagonist mode; series mostly up to 76.7 µM;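 further: receptor activated by calcitriol during compound treatment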
How it was run: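 VDR-UAS-bla HEK293T cells (2000/well, 2% charcoal-stripped FBS) were treated with titrated compounds plus 1-alpha,25-dihydroxyvitamin D3 (50 nM or 3 nM final) for 16 h at 37 C. CCF4 beta-lactamase fluorescence was read; Hill fits gave IC50.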

[19] = target: Peroxisome proliferator-activated receptor gamma (Homo sapiens) (UniProt P37231); test: qHTS assay for small molecule antagonists of peroxisome proliferator-activated receptor gamma signaling (AID 588537; active means well fitted inhibition curve with a large enough effect in the signal ratio, with a control signal flat, not every such curve was filed as active; the % refers to the signal ratio;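 further: reporter cells co-stimulated with 50 nM rosiglitazone agonist during compound treatment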); conditions: HEK293 PPARg-UAS-bla, beta-lactamase ratio, antagonist mode; series mostly up to 76.8 µM
How it was run: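 HEK293 cells, PPAR-gamma-UAS-bla, 3000/well. Pre-incubation 6-6.5 h, 37 C. Compound titration with rosiglitazone 50 nM final, 16 h. CCF4 dye, 2 h RT, dual-emission fluorescence.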

Vitamin D3 receptor (Homo sapiens), sequence (P11473 whole entry, looked up): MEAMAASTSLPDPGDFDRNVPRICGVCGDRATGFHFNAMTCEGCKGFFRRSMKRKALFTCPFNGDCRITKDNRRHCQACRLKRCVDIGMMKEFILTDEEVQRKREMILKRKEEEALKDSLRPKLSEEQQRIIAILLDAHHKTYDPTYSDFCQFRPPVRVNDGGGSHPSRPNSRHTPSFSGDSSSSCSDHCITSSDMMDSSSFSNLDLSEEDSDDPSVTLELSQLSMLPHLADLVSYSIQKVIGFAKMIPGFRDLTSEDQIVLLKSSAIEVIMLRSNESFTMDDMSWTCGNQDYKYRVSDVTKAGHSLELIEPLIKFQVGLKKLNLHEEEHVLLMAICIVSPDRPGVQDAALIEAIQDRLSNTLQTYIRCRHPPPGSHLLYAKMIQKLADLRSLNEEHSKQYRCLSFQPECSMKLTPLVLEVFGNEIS
Voltage-gated inwardly rectifying potassium channel KCNH2 (Homo sapiens), sequence (Q12809 whole entry, looked up): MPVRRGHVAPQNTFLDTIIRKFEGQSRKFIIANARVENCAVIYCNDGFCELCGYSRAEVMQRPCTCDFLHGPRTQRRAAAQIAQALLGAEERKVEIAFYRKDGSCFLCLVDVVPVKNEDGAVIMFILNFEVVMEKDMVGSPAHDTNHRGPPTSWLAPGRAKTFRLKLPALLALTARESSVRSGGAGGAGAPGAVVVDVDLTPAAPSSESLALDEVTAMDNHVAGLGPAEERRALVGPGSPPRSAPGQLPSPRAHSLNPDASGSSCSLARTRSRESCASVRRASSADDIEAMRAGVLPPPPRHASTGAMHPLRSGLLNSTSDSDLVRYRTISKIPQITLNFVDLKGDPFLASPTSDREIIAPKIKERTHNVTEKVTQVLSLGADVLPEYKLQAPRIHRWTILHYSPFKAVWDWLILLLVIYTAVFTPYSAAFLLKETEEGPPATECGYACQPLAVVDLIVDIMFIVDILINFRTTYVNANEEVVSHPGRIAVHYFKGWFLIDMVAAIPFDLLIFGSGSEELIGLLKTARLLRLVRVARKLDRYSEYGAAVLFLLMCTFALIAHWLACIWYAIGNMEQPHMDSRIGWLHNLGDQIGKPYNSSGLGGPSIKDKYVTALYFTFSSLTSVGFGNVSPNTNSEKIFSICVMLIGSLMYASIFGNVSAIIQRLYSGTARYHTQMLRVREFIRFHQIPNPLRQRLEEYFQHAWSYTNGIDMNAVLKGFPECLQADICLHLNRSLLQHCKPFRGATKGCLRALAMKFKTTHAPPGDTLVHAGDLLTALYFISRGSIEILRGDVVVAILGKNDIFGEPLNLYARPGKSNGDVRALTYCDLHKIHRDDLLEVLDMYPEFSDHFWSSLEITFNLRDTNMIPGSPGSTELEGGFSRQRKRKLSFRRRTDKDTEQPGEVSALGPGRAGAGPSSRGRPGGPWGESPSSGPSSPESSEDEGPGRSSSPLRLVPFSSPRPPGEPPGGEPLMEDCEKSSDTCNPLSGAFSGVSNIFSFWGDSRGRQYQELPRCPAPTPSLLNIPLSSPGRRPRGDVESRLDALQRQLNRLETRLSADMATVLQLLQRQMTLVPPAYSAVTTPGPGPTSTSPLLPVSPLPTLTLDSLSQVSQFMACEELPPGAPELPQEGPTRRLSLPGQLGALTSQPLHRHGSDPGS
Thyroid hormone receptor beta (Homo sapiens), sequence (P10828 whole entry, looked up): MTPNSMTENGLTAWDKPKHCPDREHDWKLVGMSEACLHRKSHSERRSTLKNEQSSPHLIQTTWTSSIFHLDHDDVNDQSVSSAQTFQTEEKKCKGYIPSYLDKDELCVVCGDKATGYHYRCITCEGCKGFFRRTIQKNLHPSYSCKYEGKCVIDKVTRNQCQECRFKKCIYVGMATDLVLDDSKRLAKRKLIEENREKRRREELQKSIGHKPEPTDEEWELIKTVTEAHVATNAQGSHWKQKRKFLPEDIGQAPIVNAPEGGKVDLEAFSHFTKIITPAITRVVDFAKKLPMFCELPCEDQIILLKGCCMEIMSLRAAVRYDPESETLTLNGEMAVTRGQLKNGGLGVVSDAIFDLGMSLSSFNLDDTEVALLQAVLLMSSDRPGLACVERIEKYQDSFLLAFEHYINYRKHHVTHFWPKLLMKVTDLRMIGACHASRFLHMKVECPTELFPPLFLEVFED
Retinoic acid receptor RXR-alpha (Homo sapiens), sequence (P19793 whole entry, looked up): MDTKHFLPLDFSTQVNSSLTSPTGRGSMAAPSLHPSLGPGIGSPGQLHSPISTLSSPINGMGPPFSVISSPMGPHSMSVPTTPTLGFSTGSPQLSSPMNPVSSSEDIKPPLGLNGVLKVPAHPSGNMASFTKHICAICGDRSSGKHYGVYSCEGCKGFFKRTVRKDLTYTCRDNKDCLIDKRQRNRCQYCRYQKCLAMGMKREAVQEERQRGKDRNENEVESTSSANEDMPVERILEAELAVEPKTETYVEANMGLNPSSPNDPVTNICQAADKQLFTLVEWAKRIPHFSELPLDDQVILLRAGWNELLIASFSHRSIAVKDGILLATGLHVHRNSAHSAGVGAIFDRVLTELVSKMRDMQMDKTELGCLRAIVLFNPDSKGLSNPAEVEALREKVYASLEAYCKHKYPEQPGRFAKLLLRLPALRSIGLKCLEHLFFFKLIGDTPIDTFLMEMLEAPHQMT
Glucocorticoid receptor (Homo sapiens), sequence (P04150 whole entry, looked up): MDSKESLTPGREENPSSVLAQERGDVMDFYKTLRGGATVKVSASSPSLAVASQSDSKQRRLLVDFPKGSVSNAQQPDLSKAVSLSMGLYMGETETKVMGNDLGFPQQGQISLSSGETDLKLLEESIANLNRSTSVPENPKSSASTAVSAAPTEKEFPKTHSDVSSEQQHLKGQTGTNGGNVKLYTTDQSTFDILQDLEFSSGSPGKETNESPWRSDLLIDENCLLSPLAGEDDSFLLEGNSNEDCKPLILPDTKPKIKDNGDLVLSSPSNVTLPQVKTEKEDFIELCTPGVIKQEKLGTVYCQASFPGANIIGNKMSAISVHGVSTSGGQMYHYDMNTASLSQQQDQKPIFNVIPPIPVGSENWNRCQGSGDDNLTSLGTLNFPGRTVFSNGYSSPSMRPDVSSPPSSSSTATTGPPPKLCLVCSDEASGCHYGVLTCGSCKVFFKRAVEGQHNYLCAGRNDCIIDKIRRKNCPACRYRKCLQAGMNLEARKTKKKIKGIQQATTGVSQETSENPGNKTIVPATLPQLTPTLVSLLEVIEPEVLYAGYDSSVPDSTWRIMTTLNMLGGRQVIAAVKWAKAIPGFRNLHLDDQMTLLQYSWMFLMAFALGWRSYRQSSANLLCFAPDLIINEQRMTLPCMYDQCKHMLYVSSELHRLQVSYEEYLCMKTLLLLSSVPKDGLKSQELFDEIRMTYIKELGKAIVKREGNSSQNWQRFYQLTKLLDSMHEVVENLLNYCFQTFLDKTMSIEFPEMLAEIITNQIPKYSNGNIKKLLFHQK
Peroxisome proliferator-activated receptor gamma (Homo sapiens), sequence (P37231 whole entry, looked up): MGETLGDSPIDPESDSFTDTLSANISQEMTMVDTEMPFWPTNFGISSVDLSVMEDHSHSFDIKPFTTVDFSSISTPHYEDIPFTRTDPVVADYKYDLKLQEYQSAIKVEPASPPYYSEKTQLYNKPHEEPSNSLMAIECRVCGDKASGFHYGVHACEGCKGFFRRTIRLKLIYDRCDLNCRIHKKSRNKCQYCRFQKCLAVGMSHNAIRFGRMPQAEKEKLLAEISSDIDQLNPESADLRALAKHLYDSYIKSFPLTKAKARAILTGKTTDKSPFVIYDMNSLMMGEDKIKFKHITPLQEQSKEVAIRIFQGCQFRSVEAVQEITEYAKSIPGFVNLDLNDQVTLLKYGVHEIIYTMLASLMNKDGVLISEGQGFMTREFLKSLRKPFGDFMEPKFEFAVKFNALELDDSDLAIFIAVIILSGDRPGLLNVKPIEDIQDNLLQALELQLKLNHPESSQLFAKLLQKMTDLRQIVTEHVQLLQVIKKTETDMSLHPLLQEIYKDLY
Peroxisome proliferator-activated receptor delta (Homo sapiens), sequence (Q03181 whole entry, looked up): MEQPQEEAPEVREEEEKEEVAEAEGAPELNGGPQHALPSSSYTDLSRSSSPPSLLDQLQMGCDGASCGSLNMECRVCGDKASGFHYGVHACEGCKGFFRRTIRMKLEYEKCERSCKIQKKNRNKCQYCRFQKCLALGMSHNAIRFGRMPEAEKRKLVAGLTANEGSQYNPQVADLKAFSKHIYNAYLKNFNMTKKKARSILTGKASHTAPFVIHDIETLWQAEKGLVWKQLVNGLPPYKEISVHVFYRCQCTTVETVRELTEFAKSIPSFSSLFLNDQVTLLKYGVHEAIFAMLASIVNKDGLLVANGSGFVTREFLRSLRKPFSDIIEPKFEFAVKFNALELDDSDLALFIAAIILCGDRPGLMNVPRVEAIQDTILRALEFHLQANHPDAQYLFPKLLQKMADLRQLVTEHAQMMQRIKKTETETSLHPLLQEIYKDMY

SMILES	activation [1]	outcome [2]	max response [3] [%]	Potency [4]	outcome [5]	max response [6] [%]	outcome [7]	outcome [8]	max response [9] [%]	max response [10]	activity change % (negative = inhibition) [11]	Potency [12]	Potency [13]	activation [14]	activation [15]	Potency [16]	outcome [17]	outcome [18]	outcome [19]
CC(C)=CCl	2.68% (inactive)	inactive	6.55	inactive	inactive	6.48	inactive	inactive	-7.86	7.55% (inactive)	-1.53% (inactive)	inactive	inactive	-2.89% (inactive)	0.211% (inactive)	inactive			
ICCc1ccccc1	-2.34% (inactive)	inactive	13.6	inactive	inactive	3.08	inactive	inactive	-3.71	22.3% (inactive)	3.09% (inactive)	inactive	inactive	-3.45% (inactive)	-1.75% (inactive)		inactive	inactive	
CN(C)c1cccc(O)c1	-1.05% (inactive)	inactive	-10	inactive	inactive	-0.228	inactive	inactive	-1.21	8.46% (inactive)	5.73% (inactive)	inactive			-0.862% (inactive)	inactive	inactive	inactive	
O=[N+]([O-])c1ccccc1CCO	3.95% (inactive)	inactive	-6.01	inactive	inactive	4.35	inactive		-5.47		2.13% (inactive)	inactive		-1.31% (inactive)	-0.881% (inactive)	inactive	inactive	inactive	
CC(C)(c1cc(Br)c(OCC(Br)CBr)c(Br)c1)c1cc(Br)c(OCC(Br)CBr)c(Br)c1 (centres undefined)	11.6% (inactive)	inactive	-13.7	inactive	inactive				-15.9	2.49% (inactive)	-9.17% (inactive)	inactive	inactive	2.84% (inactive)			inactive	inactive	
Nc1ccc(F)cc1F	-11.6% (inactive)	inactive	-4.23	inactive	inactive	-10.9	inactive		-8.47	16.2% (inactive)		inactive	inactive	-3.46% (inactive)	-1.13% (inactive)	inactive	inactive	inactive	
COc1ccc(N=[N+]([O-])c2ccc(OC)cc2)cc1	9.01% (inactive)	inactive	8.26	inactive	inactive			inactive	-4.97	-10.1% (inactive)	11.6% (inactive)	inactive	37.6 µM (active)	-0.811% (inactive)	0.0779% (inactive)	inactive	inactive	inactive	
Clc1cc(Cl)cc(Cl)c1	5.2% (inactive)	inactive	-6.75	inactive	inactive	-9.27	inactive		-4.96	2.45% (inactive)		inactive	inactive	-2.32% (inactive)		inactive	inactive	inactive	
Cc1cc(C)cc(N)c1	-0.353% (inactive)	inactive	-0.443		inactive	-7.06	inactive	inactive	1.47	9.88% (inactive)	-11.7% (inactive)	inactive	inactive	-1.89% (inactive)	0.882% (inactive)	inactive	inactive	inactive	inactive
CCNS(=O)(=O)c1ccc(C)cc1	-0.758% (inactive)	inactive	8.52	inactive		7.68	inactive		0.888		-4.68% (inactive)	inactive	inactive	-2.94% (inactive)		inactive	inactive		
CC(=O)c1nccs1	-5.55% (inactive)	inactive	-6.53	inactive	inactive	4.76	inactive	inactive	-5.53		1.64% (inactive)	inactive	inactive	-4.02% (inactive)		inactive	inactive	inactive	
CCCCC(=O)N(C)C	-1.2% (inactive)	inactive	-15	inactive	inactive	-11.8	inactive	inactive	-2.95	11.5% (inactive)	6.71% (inactive)	inactive		-1.85% (inactive)	-0.0165% (inactive)	inactive	inactive	inactive	
C=CCOC(=O)COCCC(C)C	-3.64% (inactive)	inactive	79.8	inactive		-2.63	inactive	inactive	-11.5	9.99% (inactive)		inactive	inactive		-0.303% (inactive)	inactive	inactive		
Cc1c(N)cccc1[N+](=O)[O-]	-3.4% (inactive)	inactive	-31.1	inactive		-2.78	inactive	inactive	-6.48	-2.95% (inactive)	-5.59% (inactive)	inactive		-0.892% (inactive)		inactive	inactive		
CC(O)COC(C)(C)C (centres undefined)	-7.34% (inactive)	inactive	-1.74	inactive	inactive	-7.25	inactive	inactive	0.664	-2.68% (inactive)	-13.8% (inactive)	inactive	inactive	-6.33% (inactive)	-0.964% (inactive)	inactive	inactive	inactive	
